Reference: the supplement of paper PMC12636033
± gives the standard deviation of the averaged measurements. In all, about 33,000 sequences were measured (“E-score (rank enrichment, -0.5 to 0.5)”: median about -0.0043, highest 2% from about 0.24 on). For the sample, the highest values were picked, then their nearest neighbours and some sequences at random.

test system: 2Sp-muMax20 (muMax20 with two 2,6-bis(methyl)pyridine Cys staples); test: PBM 8-mer E-score (E-score (rank enrichment, -0.5 to 0.5)); higher = stronger preferential binding
Protocol: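 Protein binding microarray (universal PBM chip covering all 10-mers in fixed probe flanks) with chemically synthesized human Max(13-93) bHLH-LZ analogs (not full-length Max) bearing noncanonical residues (hArg, Tha, Aib, Nle at 65) and aromatic Cys staples. Read-out per 8-mer (and its reverse complement): E-score (rank-based enrichment, -0.5 to 0.5) and Z-score of median probe intensity.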

Sequence	PBM 8-mer E-score
ACGCCCTA	-0.000715 ± 0.088
ACATATAG	0.174 ± 0.031
TCCCCAAA	0.256 ± 0.079
AATAAAAT	0.103 ± 0.12
CCGCCCCG	0.22 ± 0.037
TGAACGAA	0.0338 ± 0.048
CTATAAAC	0.0618 ± 0.024
ACATAATG	0.193 ± 0.064
ATATGATA	0.2602 ± 0.0017
CTAAGGTC	-0.029 ± 0.12
AACAAATT	0.265 ± 0.0042
AAACCCCC	-0.303 ± 0.11
AAAATTCC	0.0483 ± 0.056
GATTAATA	0.274 ± 0.062
CTAATATA	0.1721 ± 0.00093
CACATATA	0.328 ± 0.021
CACTATAA	-0.0291 ± 0.0069
CTATGTGA	0.148 ± 0.044
GAGGCGCA	0.0587 ± 0.03
TCACAAAA	0.0933 ± 0.021
CTCATGTA	0.0793 ± 0.033
ATTAGAAG	0.138 ± 0.075
AAGATCTG	0.0472 ± 0.038

Sequence	PBM 8-mer E-score
CTCATTAA	0.273 ± 0.031
ATTTTCAC	0.0326 ± 0.0074
AATCACAA	0.144 ± 0.036
CATAGTGA	0.0514 ± 0.05
ACTTTATC	-0.0354 ± 0.037
AGGGTGGG	0.245 ± 0.073
AGTTTCAA	-0.0457 ± 0.0064
AGTGCAAG	0.0261 ± 0.015
CCATGTGA	0.268 ± 0.087
ACGAAGAA	0.16 ± 0.06
AACAGATA	-0.0996 ± 0.022
AACATGCA	0.205 ± 0.17
ACATGCAA	0.0816 ± 0.11
CTCTCAAA	-0.015 ± 0.005
TACTTCAA	0.243 ± 0.013
CCCACGCG	0.231 ± 0.014
CCTTCACG	-0.0558 ± 0.019
CGCGCAGC	-0.126 ± 0.023
ATTGTCTA	0.269 ± 0.012
CCCGTGAG	-0.225 ± 0.016
CTATACTA	0.113 ± 0.12
CTGGGCGA	-0.174 ± 0.045
CTTGCTAA	-0.0836 ± 0.038

Sequence	PBM 8-mer E-score
AACATAAA	0.164 ± 0.097
ATACGCAA	0.308 ± 0.062
ACGTGGCT	0.238 ± 0.019
GAGCTTCC	-0.0166 ± 0.072
ATATGATG	0.181 ± 0.031
ACCTGGAT	-0.149 ± 0.028
GTGCCCAC	-0.0178 ± 0.036
ACGGGGCT	-0.148 ± 0.019
ATGTAAAA	0.274 ± 0.016
CGATGACC	-0.245 ± 0.045
CCGGTCCC	-0.358 ± 0.035
CATTATAA	0.246 ± 0.1
AGGGTGGC	0.0126 ± 0.068
ACCCCACA	0.239 ± 0.02
AGCTGACT	-0.0778 ± 0.023
CCTTCACA	0.256 ± 0.018
CATGTGGG	0.329 ± 0.026
AGTCACGG	-0.147 ± 0.052
ATGGGGAC	0.0501 ± 0.13
AACGCGGA	-0.162 ± 0.14
GCCATGTA	0.0368 ± 0.0029
ACTACTAT	0.146 ± 0.12
ACTGATTA	0.0334 ± 0.067

Sequence	PBM 8-mer E-score
ACCAAGAC	-0.0903 ± 0.027
CCCCCACG	0.0635 ± 0.0042
ATGCATAA	0.114 ± 0.045
CGAATGCG	0.0188 ± 0.013
CTGCCCGC	-0.0236 ± 0.011
CTCATGTC	-0.0319 ± 0.027
AGCACGCG	0.289 ± 0.0067
ATCTAGTA	0.0613 ± 0.095
AAATCAGG	0.041 ± 0.025
TGCGCGCA	0.1734 ± 0.0016
CCCCCAAA	-0.195 ± 0.075
CATAATAG	0.237 ± 0.028
CACCTTTA	-0.0135 ± 0.041
AGGAGAGA	-0.134 ± 0.081
ATTAATGG	0.0949 ± 0.013
GGCCCCAA	0.00781 ± 0.067
AGATGTAG	0.167 ± 0.023
ACATTTTA	0.232 ± 0.019
CACACGCG	0.281 ± 0.035
GTGTCATA	0.248 ± 0.042
ACCACGGT	-0.234 ± 0.057
ACACAAAG	0.206 ± 0.045
GTTTCAAA	0.073 ± 0.063

Sequence	PBM 8-mer E-score
ATATCATG	0.147 ± 0.035
ATATCCCG	0.0776 ± 0.056
AACACATG	0.224 ± 0.05
CGCCTTCA	-0.00719 ± 0.17
AACATATA	0.269 ± 0.036
TACGCTAA	0.218 ± 0.0075
AGTTGAAA	-0.0343 ± 0.15
CATGCAGG	0.0699 ± 0.036
ATTAATCA	0.259 ± 0.059
CAAAGGCC	0.0557 ± 0.1
CATCGTGA	-0.256 ± 0.15
AGATGCCG	-0.118 ± 0.13
CCCACCCC	0.332 ± 0.046
AAAACGGC	0.295 ± 0.024
GGGGGGGA	-0.1747 ± 0.00091
CGACACTC	-0.159 ± 0.094
TCTTATAA	0.193 ± 0.04
CTGTATCC	0.236 ± 0.0094
ATGGATGC	0.0345 ± 0.13
CCCCCAGC	-0.295 ± 0.034
TATTATCA	0.122 ± 0.025
